From ChEMBL document CHEMBL1961873, “Compounds: GSK PKIS; Assays: Nanosyn kinase panel” (2012)

Legend:
[1] = target: Mitogen-activated protein kinase kinase kinase kinase 4 (Homo sapiens) (UniProt O95819); conditions: at 1 µM;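 also: reported figure is an averaged inhibition value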
[2] = target: Dual specificity mitogen-activated protein kinase kinase 1 (Homo sapiens) (UniProt Q02750); conditions: at 0.1 µM
[3] = target: Dual specificity mitogen-activated protein kinase kinase 1 (Homo sapiens) (UniProt Q02750); conditions: at 1 µM
[4] = target: Misshapen-like kinase 1 (Homo sapiens) (UniProt Q8N4C8); conditions: at 0.1 µM
[5] = target: Misshapen-like kinase 1 (Homo sapiens) (UniProt Q8N4C8); conditions: at 1 µM
[6] = target: T1, Serine/threonine-protein kinase 4 (Homo sapiens) (UniProt Q13043); conditions: at 0.1 µM
T1 sequence (whole entry): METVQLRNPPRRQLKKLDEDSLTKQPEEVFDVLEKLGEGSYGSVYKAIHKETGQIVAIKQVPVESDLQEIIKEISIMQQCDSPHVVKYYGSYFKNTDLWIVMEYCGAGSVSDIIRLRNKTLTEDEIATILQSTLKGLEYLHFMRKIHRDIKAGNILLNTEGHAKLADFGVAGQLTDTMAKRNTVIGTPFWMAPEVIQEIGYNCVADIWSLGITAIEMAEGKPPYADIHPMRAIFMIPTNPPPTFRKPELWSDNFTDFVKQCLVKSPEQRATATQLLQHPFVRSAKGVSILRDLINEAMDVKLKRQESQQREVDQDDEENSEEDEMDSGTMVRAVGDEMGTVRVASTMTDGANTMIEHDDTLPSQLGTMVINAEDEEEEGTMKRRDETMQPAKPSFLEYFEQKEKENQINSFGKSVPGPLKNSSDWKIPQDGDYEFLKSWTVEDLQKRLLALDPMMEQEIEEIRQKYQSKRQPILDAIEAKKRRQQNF

[7] = target: T1, Serine/threonine-protein kinase 4 (Homo sapiens); conditions: at 1 µM
[8] = target: T2, Serine/threonine-protein kinase 3 (Homo sapiens) (UniProt Q13188); conditions: at 0.1 µM
T2 sequence (whole entry): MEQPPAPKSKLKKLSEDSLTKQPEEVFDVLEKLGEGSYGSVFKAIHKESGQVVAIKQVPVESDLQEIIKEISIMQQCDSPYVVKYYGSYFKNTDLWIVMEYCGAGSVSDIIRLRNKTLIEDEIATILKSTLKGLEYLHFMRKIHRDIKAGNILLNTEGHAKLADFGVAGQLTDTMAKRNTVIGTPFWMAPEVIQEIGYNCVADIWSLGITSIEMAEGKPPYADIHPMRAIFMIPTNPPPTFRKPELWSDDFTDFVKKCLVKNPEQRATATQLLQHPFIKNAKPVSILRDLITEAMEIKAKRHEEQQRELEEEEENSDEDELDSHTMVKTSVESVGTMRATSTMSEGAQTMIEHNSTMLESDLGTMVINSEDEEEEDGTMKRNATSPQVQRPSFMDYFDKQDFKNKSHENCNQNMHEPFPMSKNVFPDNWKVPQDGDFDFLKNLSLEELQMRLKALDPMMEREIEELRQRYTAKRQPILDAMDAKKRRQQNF

[9] = target: T2, Serine/threonine-protein kinase 3 (Homo sapiens); conditions: at 1 µM
[10] = target: Serine/threonine-protein kinase 26 (Homo sapiens) (UniProt Q9P289); conditions: at 0.1 µM
Sequence of Serine/threonine-protein kinase 26 (Homo sapiens) (Q9P289 2-416 limits assumed): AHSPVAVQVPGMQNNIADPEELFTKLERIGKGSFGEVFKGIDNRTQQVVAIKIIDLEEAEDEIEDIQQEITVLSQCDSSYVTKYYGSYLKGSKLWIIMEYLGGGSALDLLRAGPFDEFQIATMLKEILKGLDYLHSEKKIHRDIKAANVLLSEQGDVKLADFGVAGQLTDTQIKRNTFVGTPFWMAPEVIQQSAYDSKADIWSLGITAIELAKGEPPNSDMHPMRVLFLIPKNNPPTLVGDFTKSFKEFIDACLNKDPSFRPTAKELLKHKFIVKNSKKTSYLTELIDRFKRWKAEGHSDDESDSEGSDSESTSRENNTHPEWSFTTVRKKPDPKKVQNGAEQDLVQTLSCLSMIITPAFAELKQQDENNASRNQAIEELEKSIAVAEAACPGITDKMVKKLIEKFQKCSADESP

[11] = target: Serine/threonine-protein kinase 26 (Homo sapiens) (UniProt Q9P289); conditions: at 1 µM
[12] = target: Serine/threonine-protein kinase PAK 1 (Homo sapiens) (UniProt Q13153); conditions: at 0.1 µM
Sequence of Serine/threonine-protein kinase PAK 1 (Homo sapiens) (Q13153 whole entry): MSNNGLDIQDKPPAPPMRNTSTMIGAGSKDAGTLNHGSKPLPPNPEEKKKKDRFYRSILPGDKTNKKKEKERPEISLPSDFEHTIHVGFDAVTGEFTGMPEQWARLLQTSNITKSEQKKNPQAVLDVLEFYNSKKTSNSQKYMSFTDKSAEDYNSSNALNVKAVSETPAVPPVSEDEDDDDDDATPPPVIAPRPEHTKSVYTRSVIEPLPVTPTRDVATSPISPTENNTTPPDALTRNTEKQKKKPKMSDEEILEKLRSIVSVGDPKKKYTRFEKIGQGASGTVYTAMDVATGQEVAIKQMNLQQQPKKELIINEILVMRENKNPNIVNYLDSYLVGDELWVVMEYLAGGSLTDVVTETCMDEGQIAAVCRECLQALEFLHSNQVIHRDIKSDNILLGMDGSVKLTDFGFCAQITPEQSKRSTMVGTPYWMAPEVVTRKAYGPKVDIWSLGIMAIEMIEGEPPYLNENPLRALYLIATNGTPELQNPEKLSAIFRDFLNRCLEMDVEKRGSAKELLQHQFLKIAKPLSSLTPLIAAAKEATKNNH

[13] = target: Serine/threonine-protein kinase PAK 1 (Homo sapiens) (UniProt Q13153); conditions: at 1 µM
[14] = target: Serine/threonine-protein kinase PAK 2 (Homo sapiens) (UniProt Q13177); conditions: at 0.1 µM
[15] = target: Serine/threonine-protein kinase PAK 2 (Homo sapiens) (UniProt Q13177); conditions: at 1 µM
[16] = target: Serine/threonine-protein kinase PAK 3 (Homo sapiens) (UniProt O75914); conditions: at 0.1 µM
Sequence of Serine/threonine-protein kinase PAK 3 (Homo sapiens) (O75914 whole entry, looked up): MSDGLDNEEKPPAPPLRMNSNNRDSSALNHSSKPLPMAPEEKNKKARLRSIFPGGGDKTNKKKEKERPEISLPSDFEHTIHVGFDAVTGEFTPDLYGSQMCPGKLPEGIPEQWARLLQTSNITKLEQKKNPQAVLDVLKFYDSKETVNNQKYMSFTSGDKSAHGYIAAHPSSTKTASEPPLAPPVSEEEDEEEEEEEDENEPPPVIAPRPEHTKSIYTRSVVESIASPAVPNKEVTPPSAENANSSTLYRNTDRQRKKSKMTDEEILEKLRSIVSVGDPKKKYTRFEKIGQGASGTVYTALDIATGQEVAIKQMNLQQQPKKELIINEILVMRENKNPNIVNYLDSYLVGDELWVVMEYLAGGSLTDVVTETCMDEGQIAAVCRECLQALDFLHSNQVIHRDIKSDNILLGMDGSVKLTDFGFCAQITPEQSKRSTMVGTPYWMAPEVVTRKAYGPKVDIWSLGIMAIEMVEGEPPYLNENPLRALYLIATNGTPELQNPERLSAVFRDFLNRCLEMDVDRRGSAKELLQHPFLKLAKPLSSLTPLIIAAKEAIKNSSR

[17] = target: Serine/threonine-protein kinase PAK 3 (Homo sapiens) (UniProt O75914); conditions: at 1 µM
[18] = target: Serine/threonine-protein kinase PAK 5 (Homo sapiens) (UniProt Q9P286); conditions: at 0.1 µM
Sequence of Serine/threonine-protein kinase PAK 5 (Homo sapiens) (Q9P286 whole entry, looked up): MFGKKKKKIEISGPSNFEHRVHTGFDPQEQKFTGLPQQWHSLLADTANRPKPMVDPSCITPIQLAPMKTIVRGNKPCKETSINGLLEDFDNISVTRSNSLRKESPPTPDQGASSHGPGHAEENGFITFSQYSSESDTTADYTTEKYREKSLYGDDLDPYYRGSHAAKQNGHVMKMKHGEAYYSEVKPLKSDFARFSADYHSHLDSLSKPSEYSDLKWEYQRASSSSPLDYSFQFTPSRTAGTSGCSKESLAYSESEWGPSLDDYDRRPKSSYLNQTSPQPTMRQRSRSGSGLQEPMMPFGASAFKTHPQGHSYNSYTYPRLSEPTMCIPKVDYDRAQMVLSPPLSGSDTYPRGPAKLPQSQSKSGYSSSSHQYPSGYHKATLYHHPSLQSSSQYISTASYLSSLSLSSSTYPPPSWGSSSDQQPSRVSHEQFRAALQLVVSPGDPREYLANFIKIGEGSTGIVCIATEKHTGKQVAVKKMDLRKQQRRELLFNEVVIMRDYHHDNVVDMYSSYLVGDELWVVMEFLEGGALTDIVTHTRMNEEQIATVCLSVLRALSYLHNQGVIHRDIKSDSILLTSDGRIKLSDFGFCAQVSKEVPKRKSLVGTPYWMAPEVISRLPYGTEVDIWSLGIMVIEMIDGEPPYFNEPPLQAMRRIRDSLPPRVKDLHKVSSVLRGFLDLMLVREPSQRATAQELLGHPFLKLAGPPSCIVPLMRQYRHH

[19] = target: Serine/threonine-protein kinase PAK 5 (Homo sapiens) (UniProt Q9P286); conditions: at 1 µM
[20] = target: Serine/threonine-protein kinase PAK 6 (Homo sapiens) (UniProt Q9NQU5); conditions: at 0.1 µM;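 also: mean PAK6 inhibition reported from the GSK PKIS screen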
Sequence of Serine/threonine-protein kinase PAK 6 (Homo sapiens) (Q9NQU5 whole entry, looked up): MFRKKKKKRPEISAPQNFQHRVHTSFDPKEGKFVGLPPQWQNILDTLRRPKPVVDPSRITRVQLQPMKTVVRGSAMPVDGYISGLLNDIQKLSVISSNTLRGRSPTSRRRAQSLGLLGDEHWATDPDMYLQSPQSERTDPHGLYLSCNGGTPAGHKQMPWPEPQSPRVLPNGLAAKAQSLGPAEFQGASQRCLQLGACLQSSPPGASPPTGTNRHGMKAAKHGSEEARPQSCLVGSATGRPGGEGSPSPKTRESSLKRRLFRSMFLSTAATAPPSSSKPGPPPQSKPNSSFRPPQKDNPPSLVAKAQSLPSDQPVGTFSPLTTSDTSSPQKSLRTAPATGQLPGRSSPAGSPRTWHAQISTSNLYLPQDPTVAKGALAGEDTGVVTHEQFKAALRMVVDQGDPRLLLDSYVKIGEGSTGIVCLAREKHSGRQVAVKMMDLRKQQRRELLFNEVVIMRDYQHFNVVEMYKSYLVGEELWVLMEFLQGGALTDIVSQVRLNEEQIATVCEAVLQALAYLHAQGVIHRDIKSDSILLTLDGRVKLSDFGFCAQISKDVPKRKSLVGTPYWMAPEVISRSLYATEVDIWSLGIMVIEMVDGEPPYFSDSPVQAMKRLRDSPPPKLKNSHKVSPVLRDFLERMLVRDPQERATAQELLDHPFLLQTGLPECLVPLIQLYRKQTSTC

Sequence of Dual specificity mitogen-activated protein kinase kinase 1 (Homo sapiens) (Q02750 whole entry): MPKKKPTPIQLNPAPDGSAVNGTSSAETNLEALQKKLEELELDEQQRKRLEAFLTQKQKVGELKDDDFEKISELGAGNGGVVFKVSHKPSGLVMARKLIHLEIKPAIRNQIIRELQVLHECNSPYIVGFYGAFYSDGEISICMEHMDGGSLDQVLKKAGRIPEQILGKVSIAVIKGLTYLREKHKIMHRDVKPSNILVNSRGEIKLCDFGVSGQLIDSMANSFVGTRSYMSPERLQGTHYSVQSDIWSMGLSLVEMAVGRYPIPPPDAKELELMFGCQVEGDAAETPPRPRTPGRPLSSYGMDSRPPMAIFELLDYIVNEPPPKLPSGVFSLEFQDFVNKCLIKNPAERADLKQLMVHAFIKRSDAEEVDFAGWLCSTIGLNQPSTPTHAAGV
Sequence of Mitogen-activated protein kinase kinase kinase kinase 4 (Homo sapiens) (O95819 2-1239 limits assumed): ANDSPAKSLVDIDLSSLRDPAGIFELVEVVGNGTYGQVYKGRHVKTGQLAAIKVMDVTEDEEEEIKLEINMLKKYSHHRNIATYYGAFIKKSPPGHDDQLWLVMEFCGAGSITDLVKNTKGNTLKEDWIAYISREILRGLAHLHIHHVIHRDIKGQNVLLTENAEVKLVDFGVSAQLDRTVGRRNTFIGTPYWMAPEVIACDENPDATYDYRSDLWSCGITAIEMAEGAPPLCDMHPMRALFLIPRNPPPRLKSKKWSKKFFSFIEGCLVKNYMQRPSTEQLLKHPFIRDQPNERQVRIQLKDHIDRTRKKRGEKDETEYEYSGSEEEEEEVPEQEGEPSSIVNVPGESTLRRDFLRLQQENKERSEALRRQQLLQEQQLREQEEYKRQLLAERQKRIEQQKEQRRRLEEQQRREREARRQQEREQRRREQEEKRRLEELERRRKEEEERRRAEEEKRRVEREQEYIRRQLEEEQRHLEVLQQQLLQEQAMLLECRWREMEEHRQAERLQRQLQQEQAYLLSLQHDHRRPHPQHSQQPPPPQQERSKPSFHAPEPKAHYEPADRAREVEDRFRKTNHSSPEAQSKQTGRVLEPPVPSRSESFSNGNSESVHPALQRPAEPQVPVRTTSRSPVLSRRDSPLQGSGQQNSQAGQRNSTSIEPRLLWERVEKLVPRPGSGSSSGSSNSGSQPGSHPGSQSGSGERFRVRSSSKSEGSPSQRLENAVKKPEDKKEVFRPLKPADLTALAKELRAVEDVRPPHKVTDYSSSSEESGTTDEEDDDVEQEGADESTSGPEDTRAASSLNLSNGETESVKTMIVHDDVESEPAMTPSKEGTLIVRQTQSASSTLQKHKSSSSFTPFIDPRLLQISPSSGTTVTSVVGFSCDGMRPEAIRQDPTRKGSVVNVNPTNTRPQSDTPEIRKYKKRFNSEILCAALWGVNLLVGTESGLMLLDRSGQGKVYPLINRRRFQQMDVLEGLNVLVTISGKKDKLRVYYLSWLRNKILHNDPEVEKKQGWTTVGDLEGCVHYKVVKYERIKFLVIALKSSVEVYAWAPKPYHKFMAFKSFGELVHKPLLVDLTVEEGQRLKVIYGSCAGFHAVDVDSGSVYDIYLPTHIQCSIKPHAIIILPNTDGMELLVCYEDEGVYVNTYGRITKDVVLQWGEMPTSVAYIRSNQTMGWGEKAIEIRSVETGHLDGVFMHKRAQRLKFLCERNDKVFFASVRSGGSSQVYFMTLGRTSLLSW

NS(=O)(=O)c1ccc(N/N=C2\C(=O)Nc3ccc(C(=O)NCc4ccncc4)cc32)cc1
inhibition [1]: 46.5% | inhibition [2]: 15.6% | inhibition [3]: 57.6% | inhibition [4]: 9.67% | inhibition [5]: 39.4% | inhibition [6]: 36.8% | inhibition [7]: 76.1% | inhibition [8]: 31.2% | inhibition [9]: 72% | inhibition [10]: 0.05% | inhibition [11]: 6.51% | inhibition [12]: 4.25% | inhibition [13]: 4.68% | inhibition [14]: 2.01% | inhibition [15]: 2.49% | inhibition [16]: 4.5% | inhibition [17]: 4.65% | inhibition [18]: 9.16% | inhibition [19]: 11.3% | inhibition [20]: -4.52%

NC(=O)c1ccc2c(-c3ccnc(NCCCO)n3)c(-c3ccc(F)cc3)nn2c1
inhibition [1]: 51.7% | inhibition [2]: 6.94% | inhibition [3]: 13.2% | inhibition [4]: 10.1% | inhibition [5]: 35.5% | inhibition [6]: 4.48% | inhibition [7]: 5.36% | inhibition [8]: 4.28% | inhibition [9]: 4.67% | inhibition [10]: -2.37% | inhibition [11]: -2.28% | inhibition [12]: 7.12% | inhibition [13]: 6.41% | inhibition [14]: 2.25% | inhibition [15]: 2.24% | inhibition [16]: 4.61% | inhibition [17]: 4.88% | inhibition [18]: 0.64% | inhibition [19]: -4.27% | inhibition [20]: 5.26%

Cc1c2ccc(N(C)c3ccnc(Nc4cccc(S(N)(=O)=O)c4)n3)cc2nn1C
inhibition [1]: 55.2% | inhibition [2]: 6.31% | inhibition [3]: 10.7% | inhibition [4]: 12.8% | inhibition [5]: 55.3% | inhibition [6]: 6.6% | inhibition [7]: 8.01% | inhibition [8]: 5.78% | inhibition [9]: 7.64% | inhibition [10]: -1.28% | inhibition [11]: -1.81% | inhibition [12]: 7.49% | inhibition [13]: 5.47% | inhibition [14]: 3.47% | inhibition [15]: 3.15% | inhibition [16]: 4.74% | inhibition [17]: 7.28% | inhibition [18]: 1.63% | inhibition [19]: -1.02% | inhibition [20]: 2.18%

COC(=O)Nc1nc2ccc(Oc3ccc(NC(=O)Nc4cc(C(F)(F)F)ccc4F)cc3)cc2s1
inhibition [1]: 8.34% | inhibition [2]: 0.28% | inhibition [3]: 1.52% | inhibition [4]: 2.27% | inhibition [5]: 6.19% | inhibition [6]: -0.61% | inhibition [7]: -1.63% | inhibition [8]: -0.86% | inhibition [9]: -0.3% | inhibition [10]: 0.45% | inhibition [11]: 1.71% | inhibition [12]: -2.89% | inhibition [13]: 1.52% | inhibition [14]: -1.5% | inhibition [15]: -0.42% | inhibition [16]: -1.09% | inhibition [17]: 0.28% | inhibition [18]: 0.53% | inhibition [19]: -1.37% | inhibition [20]: 2.82%

CCn1c(-c2nonc2N)nc2cncc(C(=O)NCCNC)c21
inhibition [1]: 11.3% | inhibition [2]: 4.81% | inhibition [3]: 3.62% | inhibition [4]: 7.39% | inhibition [5]: 10.8% | inhibition [6]: 3.84% | inhibition [7]: 6.56% | inhibition [8]: 5.96% | inhibition [9]: 7.27% | inhibition [10]: -3.72% | inhibition [11]: -4.29% | inhibition [12]: 6.24% | inhibition [13]: 7.29% | inhibition [14]: 1.98% | inhibition [15]: 2.75% | inhibition [16]: 5.11% | inhibition [17]: 5.12% | inhibition [18]: 3.97% | inhibition [19]: 7.69% | inhibition [20]: 0.36%

Fc1ccc(Nc2nccc(-c3c(-c4ccc(C(F)(F)F)cc4)nn4ncccc34)n2)cc1F
inhibition [1]: 2.77% | inhibition [2]: 3.85% | inhibition [3]: 3.88% | inhibition [4]: 6.5% | inhibition [5]: 4.38% | inhibition [6]: 6.25% | inhibition [7]: 7.23% | inhibition [8]: 6.51% | inhibition [9]: 5.09% | inhibition [10]: -0.69% | inhibition [11]: -0.83% | inhibition [12]: 4.75% | inhibition [13]: 4.66% | inhibition [14]: 1.92% | inhibition [15]: 2.47% | inhibition [16]: 3.13% | inhibition [17]: 3.25% | inhibition [18]: -0.66% | inhibition [19]: -1.33% | inhibition [20]: 0.92%

CCOc1ccc2c(-c3ccnc(Nc4cc(OC)cc(C(F)(F)F)c4)n3)cnn2n1
inhibition [1]: 8.47% | inhibition [2]: 0.11% | inhibition [3]: 0.8% | inhibition [4]: 2.19% | inhibition [5]: 6.36% | inhibition [6]: 0.03% | inhibition [7]: 1.83% | inhibition [8]: -0.19% | inhibition [9]: 2.45% | inhibition [10]: 1.73% | inhibition [11]: 1.8% | inhibition [12]: 2.05% | inhibition [13]: 0.59% | inhibition [14]: -0.62% | inhibition [15]: 0.03% | inhibition [16]: -0.15% | inhibition [17]: -0.09% | inhibition [18]: 0.09% | inhibition [19]: 8.65% | inhibition [20]: -8.96%

Fc1cccc(COc2ccc(Nc3ncncc3C#Cc3ccccc3)cc2Cl)c1
inhibition [1]: 15% | inhibition [2]: 6% | inhibition [3]: 4.44% | inhibition [4]: 7.69% | inhibition [5]: 15.9% | inhibition [6]: 6.89% | inhibition [7]: 9.95% | inhibition [8]: 6.83% | inhibition [9]: 8.97% | inhibition [10]: -0.45% | inhibition [11]: 0.47% | inhibition [12]: 4.22% | inhibition [13]: 6.2% | inhibition [14]: 1.86% | inhibition [15]: 2.71% | inhibition [16]: 4.76% | inhibition [17]: 5.44% | inhibition [18]: 1.61% | inhibition [19]: 0.61% | inhibition [20]: 1.93%

FC(F)(F)CNc1nccc(-c2cnn3ncccc23)n1
inhibition [1]: 3.37% | inhibition [2]: 1.61% | inhibition [3]: 2.41% | inhibition [4]: 3.42% | inhibition [5]: 3.44% | inhibition [6]: 3.65% | inhibition [7]: 3.82% | inhibition [8]: 6.06% | inhibition [9]: 6.67% | inhibition [10]: -0.96% | inhibition [11]: -0.52% | inhibition [12]: 0.97% | inhibition [13]: 6.19% | inhibition [14]: 0.24% | inhibition [15]: -0.87% | inhibition [16]: 4.27% | inhibition [17]: 3.14% | inhibition [18]: 1.55% | inhibition [19]: 1.35% | inhibition [20]: -2.63%
